Tb PFK block: T. brucei PFK enzyme inhibition; O15648; T. brucei PFK, ADP-Glo luminescence; Potency, µM (top dose mostly 57.5 µM), usual class: inhibitors; 330,000 tested, 0.17% active; note: nearly all actives have a fitted effect of over 60% in size
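1.25 nM PFK with 0.5 mM F6P and 0.1 mM ATP in 0.1 M TEA pH 8.0, 5 mM MgCl2, incubated 45 min at room temperature; ADP measured by ADP-Glo luminescence; compounds titrated up to 57 uM.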
GCN5L2 inh-1: blocks human GCN5L2 histone acetyltransferase. Q92830. 390,000 tested, 0.21% active. AID 504327. GCN5L2 HAT assay, ThioGlo1 CoA-SH fluorescence. Potency, µM (titrated, usually from 58.9 µM), actives largely listed as inhibitors
Target sequence (Q92830 whole entry, looked up): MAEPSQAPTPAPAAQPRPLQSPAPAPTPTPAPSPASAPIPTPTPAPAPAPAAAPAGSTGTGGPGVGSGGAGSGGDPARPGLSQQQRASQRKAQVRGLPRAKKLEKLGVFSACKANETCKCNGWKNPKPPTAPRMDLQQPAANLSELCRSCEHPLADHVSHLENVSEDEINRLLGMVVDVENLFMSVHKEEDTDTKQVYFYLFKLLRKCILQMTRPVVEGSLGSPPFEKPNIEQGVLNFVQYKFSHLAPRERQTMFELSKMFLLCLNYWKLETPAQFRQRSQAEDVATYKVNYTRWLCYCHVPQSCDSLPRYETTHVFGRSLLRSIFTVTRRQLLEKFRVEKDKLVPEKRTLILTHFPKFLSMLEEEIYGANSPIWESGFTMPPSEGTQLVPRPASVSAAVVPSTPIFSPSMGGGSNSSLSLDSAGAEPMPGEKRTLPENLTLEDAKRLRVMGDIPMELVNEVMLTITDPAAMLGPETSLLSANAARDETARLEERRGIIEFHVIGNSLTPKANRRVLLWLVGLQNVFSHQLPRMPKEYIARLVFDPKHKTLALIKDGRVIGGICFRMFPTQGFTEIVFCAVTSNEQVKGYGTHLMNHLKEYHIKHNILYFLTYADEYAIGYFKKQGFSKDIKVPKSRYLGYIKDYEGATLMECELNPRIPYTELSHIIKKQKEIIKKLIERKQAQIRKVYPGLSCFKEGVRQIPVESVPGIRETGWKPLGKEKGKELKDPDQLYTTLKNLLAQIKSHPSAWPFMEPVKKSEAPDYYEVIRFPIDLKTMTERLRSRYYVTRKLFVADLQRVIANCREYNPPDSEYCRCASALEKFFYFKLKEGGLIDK
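Fluorescence readout, Ex340nm/Em540nm: ThioGlo1 (50uM final) reacts with free CoA thiol released as 20nM GCN5L2 acetylates H3(1-25) peptide (75uM) using acetyl-CoA (70uM). Compound and enzyme sat 15 min beforehand; 20 min room-temperature reaction.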
GLS inh: blocks human kidney-isoform glutaminase activity. GLS enzymatic activity, qHTS titration. O94925. 410,000 tested, 0.21% active. Potency, µM (titrated, usually from 45.5 µM), actives largely listed as inhibitors
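Glutamate formation by hKGA was monitored fluorometrically using coupled glutamate oxidase, HRP and Amplex Red. Substrate was added as 1 mM L-glutamine solution; incubation was 30 min at RT after an initial read.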
USP2a block: inhibitors of human ubiquitin-specific protease USP2a; O75604; USP2 core, Ub-CHOP2 coupled fluorogenic reporter, 485/531; Potency, µM (titrated, usually from 38.3 µM), usual class: inhibitors; 330,000 tested, 0.01% active
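Deubiquitinase activity read as fluorescence (485/531 nm) after Ub-CHOP2 cleavage activates the enterokinase reporter on its substrate; USP2 core 10nM, Ub-CHOP2 and substrate 25nM each, 30min compound preincubation then 60min RT; data normalized to NEM, curves fitted.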
Tb PGK inh: blocks T. brucei phosphoglycerate kinase. P07378. PGK/GAPDH coupled, Kinase-Glo luminescence, 60 min. Potency, µM (highest dose often 57.5 µM), most hits filed as inhibitors. 380,000 tested, 0.043% active; note: nearly all actives have a fitted effect of over 60% in size
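Luminescent ATP detection (Kinase-Glo Plus) follows a 60-minute room-temperature incubation, with wells lacking PGK as controls. Buffer: 100 mM TEA (pH 7.6), 5 mM MgCl2, 0.01% Tween-20. Coupling enzyme GAPDH (100 nM final) supplies unstable 1,3-BPG in-well.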
GCN5L2 inh-2: confirmation of human GCN5L2 histone acetyltransferase inhibitors. shares compounds with GCN5L2 inh-1. GCN5L2 HAT, ThioGlo1 CoA fluorescence, 20 min. Potency, µM, most hits filed as inhibitors. 140 tested, 70% active. AID 588347
A number is an active result. This is a sample that favours compounds with a hit; in the whole collection about 0.52% have one here. Calls come from the whole dose curve; as a rule, active = well fitted curve in the direction sought with a large enough effect; inconclusive = small, poorly fitted or top-dose-only effect, or another doubt; inactive = no such curve, though single readings can be large; an effect the other way counts as inactive or inconclusive.

Results for O=C(Nc1ccc(O)c(-c2nc3ccccc3o2)c1)C1(c2ccc(Cl)cc2)CCCC1 ?
Tb PFK block: inactive; GCN5L2 inh-1: inconclusive; GLS inh: inactive; USP2a block: inactive; Tb PGK inh: inactive; GCN5L2 inh-2: 14

How did COc1cc(OC)c(C2CC(=O)N3CN(C)CSC3=C2C#N)cc1OC (stereo not drawn) do in these assays?
Tb PFK block: inactive; GCN5L2 inh-1: inconclusive; GLS inh: inactive; USP2a block: inactive; Tb PGK inh: inactive

How did CC12CCC3C(CC3(C)C)C(C)(CCC1=O)O2 (stereo not drawn) do in these assays?
GCN5L2 inh-1: inactive

How did CC(=O)c1ccc(Sc2ccccc2N)c([N+](=O)[O-])c1 do in these assays?
Tb PFK block: inactive; GCN5L2 inh-1: inactive; GLS inh: inactive; USP2a block: inactive; Tb PGK inh: inactive

What do the screens show for `Cc1nc2nc(-c3cccs3)cn2nc1C`?
Tb PFK block: inactive; GCN5L2 inh-1: inconclusive; GLS inh: inactive; USP2a block: inactive; Tb PGK inh: inactive; GCN5L2 inh-2: 36

Results for Cc1ccc(C2=NOC(=O)/C2=C\C=C\c2ccccc2)cc1 ?
Tb PFK block: inactive; GCN5L2 inh-1: 25µM; GLS inh: inconclusive; USP2a block: inactive; Tb PGK inh: inactive; GCN5L2 inh-2: inconclusive

What do the screens show for `Cc1cc(C)c(S(=O)(=O)c2ccccc2)c(Cl)n1`?
Tb PFK block: inactive; GCN5L2 inh-1: inactive; GLS inh: inactive; USP2a block: inactive; Tb PGK inh: inactive

What do the screens show for `CN1CCN(C(=O)Cn2c(-c3cccs3)cc3ccccc32)CC1`?
GCN5L2 inh-1: inactive; GLS inh: inactive; Tb PGK inh: inactive

Results for CC[C@H](C)[C@H](NC(=O)[C@H](CO)NC(=O)[C@H](C)NC(=O)[C@H](C)NC(=O)[C@H](CCC(N)=O)NC(=O)[C@H](CCCCN)NC(=O)[C@H](CCCN=C(N)N)NC(=O)[C@@H](N)CS)C(=O)N[C@@H](CCCCN)C(=O)N[C@H](C(=O)N[C@@H](C)C(=O)N[C@H](C(=O)N[C@@H](CO)C(=O)O)C(C)C)C(C)C ?
GCN5L2 inh-1: inactive

Results for COc1ccc(OC)c(/C=C/C(=O)Nc2cccc(S(=O)(=O)NC3=NCCCCC3)c2)c1 ?
Tb PFK block: inactive; GCN5L2 inh-1: 32µM; GLS inh: inactive; USP2a block: inactive; Tb PGK inh: inactive; GCN5L2 inh-2: 32

What do the screens show for `CC(C)CCN1C(=O)c2ccc(C(=O)Nc3ccc(Br)cc3C(=O)O)cc2C1=O`?
Tb PFK block: inactive; GCN5L2 inh-1: 35µM; GLS inh: inactive; USP2a block: inactive; Tb PGK inh: inactive; GCN5L2 inh-2: 20

Results for CC1=NN(c2cccc(C(=O)O)c2)C(=O)/C1=C\C=C\c1ccco1 ?
Tb PFK block: 21µM; GCN5L2 inh-1: inconclusive; GLS inh: inactive; USP2a block: inactive; Tb PGK inh: 4µM; GCN5L2 inh-2: inconclusive

Results for Cc1cccc(C)c1-n1cccc1/C=C1\SC(=S)N(c2cccc(C(=O)O)c2)C1=O ?
Tb PFK block: inactive; GCN5L2 inh-1: 32µM; GLS inh: inactive; USP2a block: inconclusive; Tb PGK inh: inactive; GCN5L2 inh-2: 20

How did C[C@@H](C(=O)O)c1ccc(C2CCCCC2)c2ccccc12 do in these assays?
GLS inh: inactive

What do the screens show for `O=C(CN1C(=O)/C(=C2/SC(=S)N(CCS(=O)(=O)O)C2=O)c2ccccc21)Nc1cccc(C(F)(F)F)c1`?
Tb PFK block: inconclusive; GCN5L2 inh-1: 28µM; GLS inh: inactive; USP2a block: inactive; Tb PGK inh: inconclusive; GCN5L2 inh-2: inconclusive

What do the screens show for `CCC(C)(C)NC(=O)c1cc(S(=O)(=O)N2CCc3ccccc32)cn1C`?
Tb PFK block: inactive; GCN5L2 inh-1: inactive; GLS inh: inactive; USP2a block: inactive; Tb PGK inh: inactive
